# Calls of active or inactive are those of the source. How the source made its calls: active means hit-call score of the fitted dose curve at least 0.9, where 1 is the maximum; inactive means score below 0.9.
# Assay: IUF_NPC1_viability_72hr: Viability Assessment at 72 hours in the Leibniz Research Institute for Environmental Medicine (IUF) Neural Progenitor Cell Proliferation Assay (NPC1) (AID 2284209)
# Procedure: IUF_NPC1 is a cell-based, multiplexed assay that uses hNPC, a human primary neural progenitor cells, with measurements taken at 72 hours after chemical dosing in a 96-well plate. Human neural progenitor cells (hNPC) are generated from human fetal brain cortex at gestational week (GW) 16-19. Grown in suspension culture and under proliferative conditions (proliferation media and growth factors), these cells represent neural progenitor cell proliferation. In the NPC1 assay, hNPC's are exposed to the test compound for 72h. Cell proliferation is assessed as an increase in sphere area using automated phase contrast imaging and as incorporation of Bromodeoxyuridine (BrdU) during DNA synthesis using a luminescence-based cell proliferation ELISA. In parallel, the cell viability is assessed using an alamar blue viability assay and the cytotoxicity using a lactate dehydrogenase dependent membrane integrity assay.IUF_NPC1_viability_72hr is one of 4 assay components measured from the IUF_NPC1 assay. It is designed to measure cell viability assessed as mitochondria-dependent reduction of resazurin to resorufin using the alamar blue cell viability assay. Viability is measured as a fluorescence signal (relative fluorescence unit) in a multiplate reader. Data from the IUF_NPC1_viability component was analyzed at the endpoint IUF_NPC1_viability in the positive analysis fitting direction relative to DMSO as the negative control and baseline of activity. Using a type of viability reporter, gain or loss-of-signal activity can be used to understand viability effects.
# After the cell expansion period, the cells are cultured for up to four weeks in which they are passaged every week. Between one to three days after passaging, depending on the size chosen for passaging, spheres at a size of 0.3 mm are used in the assay. For the assessment of neural progenitor cell proliferation, the spheres are plated in poly-Hema coated 96-well U-bottom plates filled with proliferation medium containing growth factors (EGF and FGF). One 0.25 - 0.35 mm big sphere is plated in the middle of each well. Within 3 days NPCs proliferate and grow in size. Cultivation during the test method is performed at 37C and 5% CO2 at a pH of 7.2-7.6. As a positive control, spheres are cultivated in the absence of growth factors (EGF and FGF), which dramatically reduces proliferation. Exposure starts on the plating day (day 0) and is continued over three days, without chemical renewal, until the experiment is terminated. The assay is terminated by the assessment of cell viability, cytotoxicity, and proliferation by BrdU. All endpoints are generated from the same experimental run and from each well/sphere in the 96-well plate.
SMILES,outcome,AC50
O=[N+]([O-])/N=C1\NCCN1Cc1ccc(Cl)nc1,inactive,–
CC(C)N(C(=O)COc1nnc(C(F)(F)F)s1)c1ccc(F)cc1,inactive,–
O=S(=O)(O)C(F)(F)C(F)(F)C(F)(F)C(F)(F)C(F)(F)C(F)(F)C(F)(F)C(F)(F)F,inactive,–
O=C(O)COc1ccc(Cl)cc1Cl,inactive,–
O=C(O)C(F)(F)C(F)(F)C(F)(F)C(F)(F)C(F)(F)C(F)(F)C(F)(F)F,inactive,–
O=S1OCC2C(CO1)C1(Cl)C(Cl)=C(Cl)C2(Cl)C1(Cl)Cl (stereo not drawn),–,2.63 µM (active)
CCC(C)(C)C(=O)OC1=C(c2ccc(Cl)cc2Cl)C(=O)OC12CCCCC2,inactive,–
COP(=O)(OC)OC=C(Cl)Cl,–,91.4 µM (active)
CNC(=O)CSP(=S)(OC)OC,inactive,–
COP(=S)(OC)Oc1ccc([N+](=O)[O-])cc1,inactive,–
CC1(c2ccc(Oc3ccccc3)cc2)OC(=O)N(Nc2ccccc2)C1=O (stereo not drawn),inactive,–
CC1(C)C(C=C(Cl)Cl)C1C(=O)OC(C#N)c1ccc(F)c(Oc2ccccc2)c1 (stereo not drawn),inactive,–
CC[C@H](C)[C@H]1O[C@]2(C=C[C@@H]1C)C[C@@H]1C[C@@H](C/C=C(\C)[C@@H](O[C@H]3C[C@H](OC)[C@@H](O[C@H]4C[C@H](OC)[C@@H](O)[C@H](C)O4)[C@H](C)O3)[C@@H](C)/C=C/C=C3\CO[C@@H]4[C@H](O)C(C)=C[C@@H](C(=O)O1)[C@]34O)O2 (tested in a mixture with another compound),inactive,–

# From PubChem BioAssay (EPA / NIEHS)
